# Only some compounds are listed: those with a hit (about 32% of all), similar ones and a draw of the others.
# CYP2C9 inhib = blocks human cytochrome P450 2C9. CYP2C9 Supersomes, luciferin-H conversion, luminescence. actives 20% (n = 96,000). inhibition, % at 5 µM. P11712;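 active = blocking of liver enzyme CYP2C9 beyond about 50% at 5 µM, limit read from the data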
# Target sequence (P11712 whole entry, looked up): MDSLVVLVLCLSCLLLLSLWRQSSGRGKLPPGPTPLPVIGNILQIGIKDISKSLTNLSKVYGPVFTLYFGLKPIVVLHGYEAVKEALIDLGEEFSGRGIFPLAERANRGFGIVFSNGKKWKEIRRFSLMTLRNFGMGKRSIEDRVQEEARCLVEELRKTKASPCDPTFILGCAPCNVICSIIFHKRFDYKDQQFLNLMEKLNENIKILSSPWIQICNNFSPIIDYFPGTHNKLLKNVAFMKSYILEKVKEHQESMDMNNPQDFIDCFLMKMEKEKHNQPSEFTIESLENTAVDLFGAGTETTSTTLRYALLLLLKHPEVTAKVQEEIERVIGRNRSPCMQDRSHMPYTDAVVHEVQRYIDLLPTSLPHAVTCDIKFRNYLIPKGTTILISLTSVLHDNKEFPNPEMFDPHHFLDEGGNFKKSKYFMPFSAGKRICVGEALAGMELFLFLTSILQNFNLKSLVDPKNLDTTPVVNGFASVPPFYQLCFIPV
# CYP2C19 inh = inhibitors of human CYP2C19 | P33261 | CYP2C19 Supersomes, luciferin-H EGE luminescence, 30 min | inhibition, % at 5 µM | actives 21% (n = 96,000);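 active = CYP2C19 inhibition above a set limit at 5 µM in the primary screen, cut at about 50% in these data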;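 note: plate controls were negative control wells for no effect and 2.5 mM tranylcypromine positive control for full effect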
# CYP2C9 act = increases human cytochrome P450 2C9 activity. actives 1.4% (n = 96,000). activation factor at 5 µM. recombinant CYP2C9, luciferin-H conversion, luminescence; active compounds read high; factor 1 = untreated enzyme, 0 = blocked;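 active = activation factor of 2 or more for CYP2C9 at a 5 µM dose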;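 note: 0 = sulfaphenazole-blocked wells and 1 = vehicle-only wells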
# PostGolgi ctrl = growth of the yeast control strain, post-Golgi counter-screen. efflux-deficient yeast background strain, growth absorbance A615, 16 h. inhibition, % at 10 µM. actives 5% (n = 98,000). AID 738
# PostGolgi yeast = growth inhibition of a yeast mutant, post-Golgi transport screen; post-Golgi transport phenotypic cell assay; inhibition, % at 10 µM; actives 0.9% (n = 98,000); AID 739;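 note: yeast cells grown in 1536-well plates; yeast grown about 18 h at 30C before absorbance read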
# CYP2C19 activ = increases human CYP2C19 enzyme activity; activation factor at 5 µM; P33261; recombinant CYP2C19, luciferin-H EGE luminescence; active compounds read high; 0 = fully inhibited enzyme, 1 = untreated enzyme; 96,000 tested, under 10 active;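 active = activation factor of at least 2 at 5 µM in the primary screen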;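 note: 0 = wells with 2.5 mM tranylcypromine and 1 = vehicle-only wells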
# An asterisk follows results filed as active; x = no result given. Cut-off read from the data, not from the text of the source, unless noted: active = inhibition above about 30%; inactive = the rest.
SMILES,CYP2C9 inhib,CYP2C19 inh,CYP2C9 act,PostGolgi ctrl,PostGolgi yeast,CYP2C19 activ
O=C(Nc1ccccc1C(=O)O)c1ccc(Cl)c(S(=O)(=O)N2CCOCC2)c1,75*,-10,0.2,5,6,1.1
CCOC(=O)C1CCCN(Cc2nc(N)nc(Nc3ccc(Cl)cc3)n2)C1 (stereo not drawn),67*,63*,0.3,23,-18,0.4
Cc1cc(C)n2nc(/C(C#N)=C/c3ccccc3)c(C#N)c2n1,18,5,0.8,6,0,0.9
CC1(C)CC(=O)c2cc(C(=O)N3CCN(CCO)CC3)c(=O)n(-c3ccc(Cl)cc3)c2C1,-45,-9,1.4,10,2,1.1
COc1cccc(C(=O)/C=C/c2ccc(SC)cc2)c1,40,92*,0.6,27,9,0.1
Cc1cc(C)n(CCO)c(=O)n1,14,2,0.9,2,-6,1
CC1(C2(O)CC(c3ccccc3)ON2)CCCCC1 (stereo not drawn),16,54*,0.8,1,-8,0.5
Cc1ccc(NC(=O)CSc2nnc(-c3ccncc3)o2)cc1,51*,98*,0.5,7,12,0
COc1ccc(OC)c(S(=O)(=O)N2CCC(C(=O)NCc3ccccc3)CC2)c1,-268,25,3.7*,15,4,0.7
O=C(Cn1nc(Cc2cccnc2)c2ccccc2c1=O)Nc1ccc2c(c1)OCO2,43,20,0.6,-2,4,0.8
CC(C)(C)NS(=O)(=O)c1ccc(OCC(=O)Nc2ccc3c(c2)OCCO3)cc1,47,38,0.5,-3,-3,0.6
Cc1ccc(/C=C/C(=O)C2C(=O)c3ccccc3C2=O)cc1,99*,-6,0,0,0,1.1
Cc1cccc(NC(=O)CSc2nc3ccc(NC(=O)CSc4nnnn4-c4ccccc4)cc3s2)c1C,68*,19,0.3,3,-1,0.8
CC(C)CCOC(=O)C1C(c2ccccc2)C(C(=O)O)C1c1ccccc1 (stereo not drawn),23,59*,0.8,-1,10,0.4
COc1ccc(C)cc1NCc1cccc(OC)c1OC,-9,39,1.1,5,8,0.6
COC(=O)C(C)N(C(=O)c1cccc(Cl)c1)c1c(C)cccc1C (stereo not drawn),62*,72*,0.4,7,-5,0.3
CCn1cc(C(=O)N2CCOCC2)c(=O)c2cc(S(=O)(=O)N(C)C3CCCCC3)ccc21,-7,-23,1.1,-12,-8,1.2
Cc1ccc2c(c1)CCCN2C(=O)c1ccoc1C,35,63*,0.6,8,2,0.4
CCOC(=O)C1=C(C)OC(N)=C(C#N)C1c1ccc(C)o1 (stereo not drawn),58*,98*,0.4,3,-4,0
CN(C(=S)Nc1ccc(F)cc1)C1(c2ccccc2Cl)CCCCC1=O (stereo not drawn),24,83*,0.8,36*,9,0.2
O=C(NC(Cc1ccccc1)c1ccc2c(c1)OCCCO2)c1ccc(F)cc1 (stereo not drawn),90*,64*,0.1,16,0,0.4
Cn1c(Cn2nnc3ccccc32)nnc1SCC(=O)N1CCc2ccccc21,-4,-7,1,25,-1,1.1
CCCOC(=O)C1=C(C)NC2=C(C(=O)CCC2)C1c1cccs1 (stereo not drawn),71*,78*,0.3,4,-2,0.2
COCCNC(=O)c1c(N)n(-c2ccccc2)c2nc3ccccc3nc12,19,15,0.8,7,4,0.9
CCOC(=O)c1sc(=S)n(Cc2ccccc2)c1N,79*,28,0.2,14,7,0.7
SMILES,CYP2C9 inhib,CYP2C19 inh,CYP2C9 act,PostGolgi ctrl,PostGolgi yeast,CYP2C19 activ
Cc1ccc(C23OC(=O)C(C)(C)C2OC(=O)C3(C)C)cc1 (stereo not drawn),20,32,0.8,-7,-2,0.7
COC(=O)c1nonc1NCn1nnc2ccccc21,-9,28,1.1,11,8,0.7
Cc1occc1-c1nnc(SCC(=O)NCc2ccco2)n1CC(C)C,-18,6,1.2,-1,-1,0.9
COc1ccc(S(=O)(=O)N2CCC(C(=O)NCC3CCCO3)CC2)cc1 (stereo not drawn),-2,-4,1,2,2,1
CN(Cc1ccccc1)S(=O)(=O)c1ccc(C(=O)Nc2nnc(C3CC3)o2)cc1,85*,22,0.1,20,-7,0.8
CCCC(=O)Nc1nnc(CCN2CCCCC2)s1,-11,-8,1.1,17,-1,1.1
CCNc1nc(NC(C)C)nc(N(C#N)CCOc2ccccc2)n1,39,60*,0.6,16,-13,0.4
O=c1c2ccccc2oc2nc3ccn(Cc4ccncc4)c(=O)c3cc12,59*,41,0.4,3,3,0.6
Cc1nc2nc(NCc3cccs3)nn2c(C)c1Cl,10,-3,0.9,11,2,1
O=C1NC(c2cccs2)Nc2sc3c(c21)CCCC3 (stereo not drawn),60*,-14,0.4,9,0,1.1
Cc1nc([N+](=O)[O-])c(N2CCN(C)CC2)n1Cc1ccccc1,2,4,1,9,10,1
CCOc1ccccc1-n1c(SCC(=O)Nc2nccs2)nnc1-c1ccoc1C,79*,76*,0.2,19,-6,0.2
OCCOc1nnnn1-c1ccccc1,10,-3,0.9,24,1,1
COCCn1nnnc1C(CC(C)C)N1CCN(c2cccc(OC)c2)CC1 (stereo not drawn),75*,81*,0.2,1,-10,0.2
CN(C)c1nc(Oc2ccc(=O)[nH]n2)nc(N2CCCCC2)n1,19,9,0.8,4,-21,0.9
C=CCN(CC=C)C(=S)Nc1ccccc1,4,24,1,3,-5,0.8
O=C1c2cccc3c(N4CCCCC4)ccc(c23)C(=O)N1CCO,43,27,0.6,13,13,0.7
CC(C)(Oc1ccc(Cl)cc1)C(=O)Nc1ccncc1,97*,100*,0,20,12,0
CC1Cc2ccccc2N1C(=O)COC(=O)c1ccc(S(=O)(=O)N(C)C)cc1 (stereo not drawn),-15,2,1.2,11,30*,1
CCc1ccc2oc(-c3cccc(NC(=O)c4cccnc4)c3)nc2c1,44,19,0.6,74*,2,0.8
Cc1csc(SCC(=O)NCc2cccs2)n1,16,36,0.8,38*,2,0.6
COc1ccnc(N=CNOCc2ccc(C)cc2)c1C#N,17,14,0.8,5,1,0.9
Cc1ccc(S(=O)(=O)N(CC(=O)NC2CCCCCC2)c2ccccc2F)cc1,39,9,0.6,-2,9,0.9
CCC(C)NC(=O)c1ccc(CS(=O)(=O)Cc2ccc(Cl)cc2)o1 (stereo not drawn),63*,67*,0.4,0,-4,0.3
CSc1ccccc1C(=O)NCCSC(C)(C)C,-17,-16,1.2,-9,12,1.2
O=c1oc2ccccc2c2c1nc(C(F)(F)F)n2-c1ccccc1,27,10,0.7,4,-4,0.9
